Laboratory results as given in PubChem BioAssay (NCI).
This is part of a sample that, as a whole, favours compounds with a hit. Of some 79,000 tested, about 15% had one in any assay. A number with no mark means an inactive call. Activity calls are given as the source filed them. No stated cut-off is given here; in the data, active means growth inhibition above about 70%; inactive means the rest.

Tests used:
[1] = NCI Yeast Anticancer Drug Screen. Data for the rad50 strain (AID 155);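 further: 0% = growth of vehicle-only cultures of the same strain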; details: S. cerevisiae rad50 strain growth inhibition, stronger effect = higher value
Outline: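 Relative growth inhibition (compound vs vehicle) was measured in yeast with a defined repair-gene alteration.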

[2] = NCI Yeast Anticancer Drug Screen. Data for the mec2-1 strain (AID 157); details: S. cerevisiae mec2-1 strain, stronger effect = higher value
Outline: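 Growth inhibition is read against vehicle-treated controls after compound exposure of the mec2-1 yeast strain, which is defective in DNA damage repair or cell cycle control.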

[3] = NCI Yeast Anticancer Drug Screen. Data for the sgs1 mgt1 strain (AID 161);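 further: 0% = growth of cultures given vehicle only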; details: S. cerevisiae sgs1 mgt1 strain, stronger effect = higher value
Outline: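 Percent growth inhibition was derived by comparing compound-exposed mutant yeast with vehicle-exposed cultures. The strain carries alterations in DNA damage repair.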

[4] = NCI Yeast Anticancer Drug Screen. Data for the cln2 rad14 strain (AID 165);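 further: 0% = growth equal to vehicle treated cultures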; details: S. cerevisiae cln2 rad14 strain, stronger effect = higher value
Outline: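 Growth inhibition, relative to vehicle-treated controls, is the read-out. The test organism is a yeast strain with defined genetic alterations, cln2 rad14.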

[5] = NCI Yeast Anticancer Drug Screen. Data for the bub3 strain (AID 167); details: S. cerevisiae bub3 mutant strain, stronger effect = higher value
Outline: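 Screening used yeast with an engineered genetic alteration affecting cell cycle control. Compound-exposed cultures were compared with vehicle cultures, and reduced growth was taken as inhibition.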

[6] = NCI Yeast Anticancer Drug Screen. Data for the mlh1 rad18 strain (AID 175); details: S. cerevisiae mlh1 rad18 strain growth inhibition, stronger effect = higher value
Outline: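 Cells of a genetically altered yeast strain, deficient in DNA damage repair, were treated with compound. Their growth was then compared with that of vehicle-treated cultures to give inhibition.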

[7] = at 5.0 µM (retest, dose inferred, filed as 0.5)
[8] = at 50.0 µM (retest, dose inferred, filed as 5.0)

| Structure (SMILES) | growth inhibition [1, 7] | growth inhibition [1, 8] | growth inhibition ([1]; at 50.0 µM) | growth inhibition [2, 7] | growth inhibition [2, 8] | growth inhibition ([2]; at 50.0 µM) | growth inhibition [3, 7] | growth inhibition [3, 8] | growth inhibition ([3]; at 50.0 µM) | growth inhibition [4, 7] | growth inhibition [4, 8] | growth inhibition ([4]; at 50.0 µM) | growth inhibition [5, 7] | growth inhibition [5, 8] | growth inhibition ([5]; at 50.0 µM) | growth inhibition [6, 7] | growth inhibition [6, 8] | growth inhibition ([6]; at 50.0 µM) |
| --- | --- | --- | --- | --- | --- | --- | --- | --- | --- | --- | --- | --- | --- | --- | --- | --- | --- | --- |
| CC(C)COP(=O)(OCC(C)C)C(NS(=O)(=O)c1ccccc1)(C(F)(F)F)C(F)(F)F | 4% | 11% | 63.5% | -12% | -2% | 82.7% (active) | 7% | -5% | -2.35% | 27% | 42% | 6.85% | -6% | 8% | -3.8% | 0% | 3% | 90.2% (active) |
| O=C(/C=C/c1ccccc1Cl)c1ccc(F)cc1 | 7% | 22% | 54.2% | -12% | 20% | 70.4% (active) | -1% | -4% | 53.8% | 9% | 17% | 34% | 33% | 51% | 78.8% (active) | 8% | 47% | 29.6% |
| OC(C/C(=N\N=C(/CC(O)(C(F)(F)F)C(F)(F)F)c1ccccc1)c1ccccc1)(C(F)(F)F)C(F)(F)F | -2% | 2% | 62.6% | -6% | -11% | 51% | -7% | -17% | 50.9% | 6% | 12% | 62.1% | 1% | -5% | 69% | -8% | 3% | 71.1% (active) |
| Nc1ccccc1SC(/C=C/NNC1=NC(c2ccccc2)C(c2ccccc2)=NN1)c1ccccc1 (configuration not stated) | 43% | 43% | 93% (active) | 7% | 7% | 93% (active) | 19% | 19% | 91.5% (active) | 29% | 29% | 91.7% (active) | 30% | 30% | 93.3% (active) | 11% | 11% | 91.8% (active) |
| O=C(Nc1ccc(O)cc1O)c1ccccc1 | 2% | 53% | 85% (active) | -15% | 61% | 76.7% (active) | 6% | 82% (active) | 90.4% (active) | 7% | 50% | 72.3% (active) | 11% | 46% | 89.2% (active) | 3% | 76% (active) | 85.1% (active) |
| CCCC(=O)C1=C(O)C(Cc2c(O)c(C)c(O)c(C(=O)CCC)c2O)=C(O)C(C)(C)C1=O | -1% | 52% | 98.2% (active) | 4% | 34% | 92.9% (active) | 6% | 56% | 98.5% (active) | -4% | 83% (active) | 99.1% (active) | -1% | 92% (active) | 98.3% (active) | 7% | 66% | 99% (active) |
| C1=C(C2=C[P+](c3ccccc3)(c3ccccc3)C=C(c3ccccc3)O2)OC(c2ccccc2)=C[P+]1(c1ccccc1)c1ccccc1 | 7% | 15% | -10.1% | 4% | 8% | -7.05% | 5% | 15% | -5.35% | 5% | 2% | 71% (active) | 11% | 66% | 6.8% | 9% | 6% | 18.3% |
| Nc1nc(N)c2nc(CNc3ccc(C(=O)NC(CCC(=O)O)C(=O)O)cc3)ccc2n1 (configuration not stated) | -2% | -5% | 16.3% | -25% | 11% | 64.2% | 18% | 16% | 0.1% | 9% | 21% | -5.8% | 7% | 3% | -38.9% | -8% | 8% | -20.7% |
| Cc1cc(Br)c2ccccc2c1N | 1% | 69% | 88.3% (active) | 2% | 39% | 54.2% | 0% | 74% (active) | 94.2% (active) | -1% | 42% | 84.8% (active) | 1% | 22% | 75% (active) | -3% | 44% | 90.2% (active) |
| CCc1cc(/C=C\c2ccnc3ccccc23)ccc1N(C)C | -1% | 99% (active) | 98.2% (active) | -17% | 91% (active) | 98.4% (active) | -1% | 95% (active) | 98.3% (active) | -12% | 81% (active) | 93.5% (active) | -6% | 93% (active) | 98.1% (active) | -8% | 97% (active) | 98% (active) |
| O=C(C(=O)n1ncc(Cl)c(Cl)c1=O)n1ncc(Cl)c(Cl)c1=O | 5% | 7% | 18.6% | -5% | 10% | 70.9% (active) | 5% | 8% | 44.9% | -6% | -15% | 13.8% | -2% | -1% | 36.9% | 0% | 3% | 65.9% |
| NCCSC1(O)C(=O)c2ccccc2C1=O | 35% | 92% (active) | 94.4% (active) | 18% | 72% (active) | 65.7% | -4% | 64% | 56.1% | -3% | 46% | 59.3% | -3% | 43% | 48.5% | 0% | 70% (active) | 75.2% (active) |
| Cc1ccc2c(c1)C1(SC(CC(=O)O)C(=O)N1c1ccc(Cl)cc1)C(=O)N2 (configuration not stated) | 4% | 5% | 2.3% | 0% | -1% | 12.3% | 1% | -6% | -6.85% | -1% | -4% | -4.2% | 1% | 0% | -2.8% | 0% | -49% | 10.5% |
| FC(F)(F)c1cccc(COCCN2CCN(Cc3cccc(C(F)(F)F)c3)CC2)c1 | 36% | 98% (active) | 97.7% (active) | 26% | 98% (active) | 99.1% (active) | 46% | 99% (active) | 99.1% (active) | 33% | 99% (active) | 96.5% (active) | 29% | 98% (active) | 98.2% (active) | 21% | 98% (active) | 99% (active) |
| CCC(c1ccc(O)cc1)C(CC)c1ccc(OCC(N)=O)cc1 (configuration not stated) | 10% | -5% | 90.1% (active) | 0% | -10% | 80.5% (active) | -16% | 7% | 89.8% (active) | -18% | -22% | 78.8% (active) | -15% | 27% | 93% (active) | 20% | 44% | 91.3% (active) |
| Fc1ccc(NC(=S)SCc2ccco2)cc1 | 5% | 87% (active) | 89% (active) | 0% | 71% (active) | 61.6% | 5% | 67% | 84.7% (active) | 1% | 24% | 42.5% | -5% | 34% | 26.6% | 1% | 77% (active) | 95.4% (active) |
| O=C(Nn1c(=O)c(=O)oc2ccccc21)C(F)(F)F | 0% | 90% (active) | 94.7% (active) | 1% | 87% (active) | 69.4% | 17% | 88% (active) | 81.2% (active) | 3% | 93% (active) | 94.2% (active) | 9% | 95% (active) | 90.9% (active) | 26% | 97% (active) | 97.4% (active) |
| COC1=CC23C=CC1[C@@H](c1ccccc1)C2=C(C)C(=O)N3C(=O)NC1CCCCC1 (some centres not stated) | 21% | 21% | 71.1% (active) | -4% | -4% | 68.2% | 1% | 1% | 63.8% | 5% | 5% | 29.8% | -8% | -8% | 65% | -4% | -4% | 50.6% |
| NC(=S)N1N=C2c3ccccc3CCC[C@H]2[C@@H]1c1ccccc1 | 23% | 34% | 73.2% (active) | 16% | 27% | 70.1% (active) | 21% | 43% | 77.1% (active) | 12% | 13% | 63.9% | 25% | 47% | 74.2% (active) | 17% | 48% | 69.5% |
